# Test results taken from publication PMC5540273 (PLoS ONE, 2017).
# Legend:
# Conditions in all cases: concentration: 1 μM, replicates: in singlicate; n = 1
# [1] = tested on: PRKCI
# [2] = tested on: PRKCQ
# [3] = tested on: PRKD1
# [4] = tested on: PRKD2
# [5] = tested on: PRKD3
# [6] = tested on: PRKG1
# [7] = tested on: PRKG2
# [8] = tested on: T1, PRKR
# T1 construct: gene EIF2AK2
# [9] = tested on: PRKX
# [10] = tested on: PRP4
# [11] = tested on: T2, PYK2
# T2 construct: gene PTK2B
# [12] = tested on: QSK
# [13] = tested on: RAF1
# [14] = tested on: RET
# [15] = tested on: RIOK1
# [16] = tested on: RIOK2
# [17] = tested on: RIOK3
# [18] = tested on: RIPK1
# [19] = tested on: RIPK2
# [20] = tested on: RIPK4
# 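Also: KINOMEscan kinase panel screen.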
SMILES,%Inh [1],%Inh [2],%Inh [3],%Inh [4],%Inh [5],%Inh [6],%Inh [7],%Inh [8],%Inh [9],%Inh [10],%Inh [11],%Inh [12],%Inh [13],%Inh [14],%Inh [15],%Inh [16],%Inh [17],%Inh [18],%Inh [19],%Inh [20]
NS(=O)(=O)CCc1cccc(Nc2nccc(-c3c(-c4cccc(NC(=O)c5c(F)cccc5F)c4)nn4ccccc34)n2)c1 [GSK336735],11%,55%,40%,12%,56%,2%,0%,0%,13%,18%,29%,0%,92.8%,99.9%,38%,17%,26%,10%,97.9%,4%
Fc1ccc(-c2nn3c(OCC(F)(F)F)cccc3c2-c2ccncc2)cc1 [GW514784],25%,12%,27%,7%,0%,14%,7%,0%,3%,34%,1%,0%,8%,0%,39%,0%,5%,0%,43%,0%
COc1cc2c(cc1OC[C@@H](O)CO)ncc1c3ccc(C#N)cc3[nH]c21,0%,0%,0%,0%,0%,0%,0%,0%,0%,9%,0%,8%,21%,52%,65%,0%,76%,0%,0%,0%
COc1ccc(Nc2nccc(N3CCC(NC(=O)Nc4cccc(C(C)=O)c4)C3)n2)cc1 (centres unmarked) [GSK1379731],18%,18%,0%,11%,7%,0%,0%,0%,24%,0%,0%,0%,0%,0%,42%,0%,24%,0%,39%,0%
Cc1ccc(NC(=O)c2ccnc(N3CCN(C)CC3)c2)cc1-c1ccc(C(=O)NCC2CC2)cc1 [GW775604],0%,0%,0%,2%,0%,0%,0%,0%,0%,0%,0%,0%,10%,0%,0%,0%,0%,0%,0%,0%
Nc1nccc(-c2c(-c3ccc(F)cc3)ncn2C2CCN(CC(F)(F)F)CC2)n1 [SB-236560],14%,12%,0%,0%,0%,0%,27%,0%,0%,7%,5%,0%,0%,12%,32%,0%,19%,0%,51%,72%
O=C(NCCCN1CCOCC1)c1cccc(Nc2nccc(Nc3ccc(Oc4ccccc4)cc3)n2)c1 [GW663929],12%,0%,13%,25%,17%,0%,5%,20%,17%,21%,0%,0%,0%,17%,31%,23%,36%,24%,100%,29%
Cc1c2ccc(N(C)c3ccnc(Nc4cccc(S(N)(=O)=O)c4)n3)cc2nn1Cc1ccccc1.Cl.Cl [GW787226],0%,0%,0%,0%,0%,0%,0%,0%,0%,0%,9%,0%,94.5%,99.9%,0%,15%,0%,36%,95.9%,0%
Cc1nnc(-c2ccc(C)c(-c3ccc(C(=O)Nc4ccc(NS(C)(=O)=O)cc4)cc3)c2)o1 [GW702865],13%,0%,0%,0%,17%,7%,10%,8%,0%,56%,0%,0%,2%,45%,22%,0%,27%,36%,14%,0%
Cl.Oc1cccc(Nc2ccnc3cc(-c4ccncc4)ccc23)c1 [GW494601],22%,0%,25%,29%,17%,0%,1%,21%,0%,34%,0%,63%,22%,99.9%,0%,0%,0%,15%,83%,47%
